Results from ChEMBL document CHEMBL3988442, “University of Dundee, Small-Polar-MMV Screening Library” (2021).
For some of these results: Potency and affinity values are given separately.

Legend:
Design in all cases: scale not given: direction of the effect not stated beside the values
[1] = biological target: Protein translocase subunit SecA (Escherichia coli (strain K12)) (UniProt P10408); test: Assay to Identify E. coli SecA ATPase Inhibitors; format: functional; details: 30 µM
[2] = biological target: T1, Ubiquitin-activating enzyme e1, putative (Leishmania donovani (strain BPK282A1)) (UniProt E9BSI1); test: Leishmania donovani Ubiquitin Activating Enzyme (LdE1); format: functional; details: 30 µM
T1 sequence (whole entry): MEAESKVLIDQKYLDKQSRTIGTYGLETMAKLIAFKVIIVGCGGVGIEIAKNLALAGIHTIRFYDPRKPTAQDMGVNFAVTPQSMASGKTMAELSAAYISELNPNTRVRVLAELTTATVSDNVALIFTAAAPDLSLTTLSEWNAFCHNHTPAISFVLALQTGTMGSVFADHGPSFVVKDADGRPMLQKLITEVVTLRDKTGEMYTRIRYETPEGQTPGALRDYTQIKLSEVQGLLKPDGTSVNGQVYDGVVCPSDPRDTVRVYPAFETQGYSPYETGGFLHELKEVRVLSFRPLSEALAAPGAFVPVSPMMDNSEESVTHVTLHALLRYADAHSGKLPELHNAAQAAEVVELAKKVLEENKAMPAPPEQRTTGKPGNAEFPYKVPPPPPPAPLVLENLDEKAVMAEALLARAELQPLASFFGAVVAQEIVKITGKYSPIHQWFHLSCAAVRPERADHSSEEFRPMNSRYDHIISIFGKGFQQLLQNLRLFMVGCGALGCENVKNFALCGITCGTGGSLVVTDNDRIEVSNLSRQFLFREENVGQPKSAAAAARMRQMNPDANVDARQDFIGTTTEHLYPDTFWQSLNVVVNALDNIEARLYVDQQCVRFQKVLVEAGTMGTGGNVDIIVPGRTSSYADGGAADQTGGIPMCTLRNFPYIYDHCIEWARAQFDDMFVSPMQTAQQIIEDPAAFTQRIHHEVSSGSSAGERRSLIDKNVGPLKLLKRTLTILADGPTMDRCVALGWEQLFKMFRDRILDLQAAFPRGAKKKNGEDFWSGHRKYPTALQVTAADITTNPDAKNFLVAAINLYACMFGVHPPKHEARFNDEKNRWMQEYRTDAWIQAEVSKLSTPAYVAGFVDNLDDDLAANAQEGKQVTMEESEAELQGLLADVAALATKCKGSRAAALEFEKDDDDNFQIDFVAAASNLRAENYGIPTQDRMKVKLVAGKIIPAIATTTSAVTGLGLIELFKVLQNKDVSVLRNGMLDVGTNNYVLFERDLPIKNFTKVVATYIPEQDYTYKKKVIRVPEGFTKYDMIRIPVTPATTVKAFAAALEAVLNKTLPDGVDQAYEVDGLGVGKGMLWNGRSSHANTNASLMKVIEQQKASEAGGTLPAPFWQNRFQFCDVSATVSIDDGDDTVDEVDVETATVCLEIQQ

[3] = biological target: AMP-activated protein kinase, AMPK (Homo sapiens) (UniProt P54646+O43741+P54619+Q9UGJ0+Q9Y478+Q13131+Q9UGI9); test: AMP-dependent Kinase enzyme assay. An in vitro enzyme assay that detects ADP turnover that is directly proportional to AMPK activity. This uses naive AMPK that is activated during the assay with MK-8722; format: functional; details: 30 µM
[4] = biological target: Sialic acid-binding Ig-like lectin 9 (Homo sapiens) (UniProt Q9Y336); test: Hs-Siglec9 ALPHAscreen SOP 20170721; details: 10 µM
Chain of Sialic acid-binding Ig-like lectin 9 (Homo sapiens) (Q9Y336 whole entry): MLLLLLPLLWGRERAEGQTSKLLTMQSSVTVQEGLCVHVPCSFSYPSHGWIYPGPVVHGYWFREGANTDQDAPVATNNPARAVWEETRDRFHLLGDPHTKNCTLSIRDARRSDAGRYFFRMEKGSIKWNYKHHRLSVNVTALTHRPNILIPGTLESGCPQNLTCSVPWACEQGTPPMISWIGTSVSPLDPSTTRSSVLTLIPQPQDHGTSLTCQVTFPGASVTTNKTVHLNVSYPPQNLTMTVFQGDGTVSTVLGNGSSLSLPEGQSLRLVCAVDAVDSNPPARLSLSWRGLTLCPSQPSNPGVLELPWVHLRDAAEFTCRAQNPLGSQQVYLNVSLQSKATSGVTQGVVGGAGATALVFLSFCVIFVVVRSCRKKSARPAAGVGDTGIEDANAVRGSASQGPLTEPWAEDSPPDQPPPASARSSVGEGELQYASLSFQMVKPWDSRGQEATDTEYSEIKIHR

Trypanosoma cruzi = test: Trypanosoma cruzi phosphomannomutase and mannose-1-phosphate guanylyltransferase assay; format: functional; details: 10 µM
[5] = biological target: T2, Arginase-2, mitochondrial (Homo sapiens) (UniProt P78540); test: in vitro enzyme assay to detect the production of urea directly proportional to the activity of Arginase II; format: functional; details: 33.3 µM; note: in the data most compounds retested in dose-response had high values
T2 sequence (whole entry): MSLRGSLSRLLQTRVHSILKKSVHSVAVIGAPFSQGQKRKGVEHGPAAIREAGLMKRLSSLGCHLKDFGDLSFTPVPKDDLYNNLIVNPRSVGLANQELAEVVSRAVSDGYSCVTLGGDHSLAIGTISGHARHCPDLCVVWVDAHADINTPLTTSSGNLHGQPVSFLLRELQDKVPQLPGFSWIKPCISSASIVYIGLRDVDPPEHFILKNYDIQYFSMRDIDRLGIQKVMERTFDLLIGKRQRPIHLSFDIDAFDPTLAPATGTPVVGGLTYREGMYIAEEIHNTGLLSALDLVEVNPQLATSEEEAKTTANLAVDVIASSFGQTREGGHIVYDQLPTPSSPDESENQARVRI

[6] = biological target: T3, Proteasome subunit beta (Trypanosoma cruzi) (UniProt O96673); test: Trypanosoma cruzi proteasome chymotrypsin-like activity (TcProtChymo) assay.; note: in the data most compounds retested in dose-response had high values; format: functional; details: 9.37 µM
T3 sequence (whole entry): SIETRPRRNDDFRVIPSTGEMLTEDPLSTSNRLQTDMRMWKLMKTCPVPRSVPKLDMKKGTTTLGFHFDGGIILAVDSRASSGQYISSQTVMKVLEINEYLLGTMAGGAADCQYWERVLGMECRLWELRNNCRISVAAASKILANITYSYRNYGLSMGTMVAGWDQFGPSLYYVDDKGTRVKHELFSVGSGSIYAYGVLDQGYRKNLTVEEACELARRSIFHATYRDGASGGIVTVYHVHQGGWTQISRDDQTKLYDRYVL

Homo sapiens = species on record: Homo sapiens; test: To identify inhibition of the IFN signalling (Jak-Stat) pathway via expression of an eGFP reporter gene under the control of an IFN-stimulated response element (ISRE) containing MxA promoter.; format: functional; details: 30 µM
[7] = biological target: T4, Tyrosyl-tRNA synthetase, putative (Trypanosoma cruzi (strain CL Brener)) (UniProt Q4DSP6); test: Trypanosoma cruzi tyrosyl tRNA synthetase (TcYRS) _High Tyrosine SOP; format: functional; details: 30 µM; note: in the data most compounds retested in dose-response had high values
T4 sequence (whole entry): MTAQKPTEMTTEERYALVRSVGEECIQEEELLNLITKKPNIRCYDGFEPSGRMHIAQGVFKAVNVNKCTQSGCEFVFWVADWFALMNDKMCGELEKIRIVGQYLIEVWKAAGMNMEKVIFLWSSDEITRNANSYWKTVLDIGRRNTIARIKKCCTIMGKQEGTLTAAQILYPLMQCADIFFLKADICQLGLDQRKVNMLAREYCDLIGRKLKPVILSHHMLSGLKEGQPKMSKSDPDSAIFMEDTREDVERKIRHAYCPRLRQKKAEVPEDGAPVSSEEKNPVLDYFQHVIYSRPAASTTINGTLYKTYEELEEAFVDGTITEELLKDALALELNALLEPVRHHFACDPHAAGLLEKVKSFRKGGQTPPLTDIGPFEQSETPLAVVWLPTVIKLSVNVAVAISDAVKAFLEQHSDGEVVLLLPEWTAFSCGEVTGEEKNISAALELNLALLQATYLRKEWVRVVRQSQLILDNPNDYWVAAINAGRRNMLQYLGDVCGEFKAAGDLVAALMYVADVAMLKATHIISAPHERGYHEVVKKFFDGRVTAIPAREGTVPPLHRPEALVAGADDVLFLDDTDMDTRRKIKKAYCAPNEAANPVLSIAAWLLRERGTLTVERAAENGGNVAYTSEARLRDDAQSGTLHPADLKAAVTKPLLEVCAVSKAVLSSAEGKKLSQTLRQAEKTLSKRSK

[8] = biological target: T4, Tyrosyl-tRNA synthetase, putative (Trypanosoma cruzi (strain CL Brener)); test: Trypanosoma cruzi tyrosyl tRNA synthetase (TcYRS) SOP; format: functional; details: 30 µM
[9] = biological target: Chromo domain-containing protein 1 (Saccharomyces cerevisiae (strain ATCC 204508 / S288c) (Baker's yeast)) (UniProt P32657); test: ScCHD-1 Enzyme Inhibition Assay; format: functional; details: 30 µM; note: in the data most compounds retested in dose-response had high values
Chain of Chromo domain-containing protein 1 (Saccharomyces cerevisiae (strain ATCC 204508 / S288c) (Baker's yeast)) (P32657 whole entry, the tested form may be a part): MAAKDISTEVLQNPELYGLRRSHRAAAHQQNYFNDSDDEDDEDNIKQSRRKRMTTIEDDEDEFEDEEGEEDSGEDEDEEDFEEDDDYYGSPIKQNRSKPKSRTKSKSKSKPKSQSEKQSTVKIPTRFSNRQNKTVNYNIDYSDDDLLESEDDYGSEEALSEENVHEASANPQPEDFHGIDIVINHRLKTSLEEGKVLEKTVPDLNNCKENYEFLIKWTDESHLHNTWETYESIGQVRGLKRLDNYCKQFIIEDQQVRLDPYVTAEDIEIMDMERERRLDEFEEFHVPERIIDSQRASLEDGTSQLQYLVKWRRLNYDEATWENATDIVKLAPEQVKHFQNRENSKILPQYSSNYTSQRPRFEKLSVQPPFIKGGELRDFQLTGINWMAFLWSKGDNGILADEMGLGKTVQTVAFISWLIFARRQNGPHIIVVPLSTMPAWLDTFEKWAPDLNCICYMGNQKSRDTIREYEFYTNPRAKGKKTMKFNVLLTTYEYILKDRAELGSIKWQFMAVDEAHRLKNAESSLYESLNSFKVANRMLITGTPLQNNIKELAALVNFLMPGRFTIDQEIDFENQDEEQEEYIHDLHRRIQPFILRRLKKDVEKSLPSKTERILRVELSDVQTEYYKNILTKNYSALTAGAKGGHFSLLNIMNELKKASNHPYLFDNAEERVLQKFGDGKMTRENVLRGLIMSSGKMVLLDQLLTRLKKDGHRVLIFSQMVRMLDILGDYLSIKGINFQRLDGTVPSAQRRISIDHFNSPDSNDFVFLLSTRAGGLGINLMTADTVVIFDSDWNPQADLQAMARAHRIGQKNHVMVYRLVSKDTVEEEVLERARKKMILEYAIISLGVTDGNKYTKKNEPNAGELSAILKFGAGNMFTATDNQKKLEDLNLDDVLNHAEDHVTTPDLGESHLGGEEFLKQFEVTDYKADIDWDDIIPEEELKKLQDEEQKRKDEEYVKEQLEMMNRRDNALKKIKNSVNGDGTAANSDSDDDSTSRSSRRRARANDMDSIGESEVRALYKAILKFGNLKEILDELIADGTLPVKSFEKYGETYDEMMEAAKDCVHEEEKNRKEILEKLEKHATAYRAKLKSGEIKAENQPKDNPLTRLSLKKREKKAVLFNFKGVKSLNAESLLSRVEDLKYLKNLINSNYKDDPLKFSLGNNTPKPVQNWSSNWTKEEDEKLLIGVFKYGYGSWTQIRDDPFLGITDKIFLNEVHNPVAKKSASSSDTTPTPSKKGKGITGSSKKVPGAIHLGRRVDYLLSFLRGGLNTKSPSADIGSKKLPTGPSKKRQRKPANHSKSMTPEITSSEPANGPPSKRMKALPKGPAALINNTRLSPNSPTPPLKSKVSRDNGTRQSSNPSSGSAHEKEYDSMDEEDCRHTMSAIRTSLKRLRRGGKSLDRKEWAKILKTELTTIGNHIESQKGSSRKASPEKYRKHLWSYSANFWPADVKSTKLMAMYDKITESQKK

Chain of Protein translocase subunit SecA (Escherichia coli (strain K12)) (P10408 whole entry): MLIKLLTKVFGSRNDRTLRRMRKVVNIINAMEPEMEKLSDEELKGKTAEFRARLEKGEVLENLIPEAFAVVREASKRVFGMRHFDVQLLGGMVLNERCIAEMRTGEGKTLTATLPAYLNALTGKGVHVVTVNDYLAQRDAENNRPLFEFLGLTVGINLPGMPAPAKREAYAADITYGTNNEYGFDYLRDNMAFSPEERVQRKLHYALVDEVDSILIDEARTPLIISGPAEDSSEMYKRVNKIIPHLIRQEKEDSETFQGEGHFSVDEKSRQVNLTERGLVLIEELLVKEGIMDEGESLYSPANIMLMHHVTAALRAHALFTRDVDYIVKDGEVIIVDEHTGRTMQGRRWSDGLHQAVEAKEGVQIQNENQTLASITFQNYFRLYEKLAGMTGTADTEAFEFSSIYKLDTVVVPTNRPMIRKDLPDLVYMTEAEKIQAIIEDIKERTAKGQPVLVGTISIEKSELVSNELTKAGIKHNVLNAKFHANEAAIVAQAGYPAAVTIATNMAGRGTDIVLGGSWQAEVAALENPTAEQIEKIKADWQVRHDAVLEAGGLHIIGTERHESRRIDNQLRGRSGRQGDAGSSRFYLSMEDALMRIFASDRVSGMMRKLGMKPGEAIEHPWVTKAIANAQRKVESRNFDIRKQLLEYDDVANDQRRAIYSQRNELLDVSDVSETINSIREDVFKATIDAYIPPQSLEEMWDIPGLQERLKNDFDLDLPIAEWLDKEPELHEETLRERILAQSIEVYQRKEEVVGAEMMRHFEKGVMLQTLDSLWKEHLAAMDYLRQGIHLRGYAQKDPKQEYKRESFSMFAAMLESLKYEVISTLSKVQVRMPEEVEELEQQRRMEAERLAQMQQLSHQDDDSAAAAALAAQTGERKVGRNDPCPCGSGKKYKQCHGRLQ

Row | SMILES | Percent Effect [1] | Percent Effect [2] | Percent Effect [3] | Percent Effect [4] | Percent Effect (Trypanosoma cruzi) | Percent Effect [5] | Percent Effect [6] | Percent Effect (Homo sapiens) | Percent Effect [7] | Percent Effect [8] | Percent Effect [9]
1 | Cc1nc(CO[C@@H]2CN(Cc3cnn(C)c3)[C@@H]3COC[C@@H]32)cs1 | -0.847% | 13.7% | 1.23% | 4.76% | -2.58% | 1.6% | 7.96% | 2.98% | 3.12% | 11.1% | 3.26%
2 | CCc1ncncc1C(=O)N1CCN(Cc2ccco2)CC1 | -3.87% | 0% | 2.99% | -2.08% | -4.2% | 3.24% | 0.592% | 4.36% | -3.45% | -11.1% | 2.25%
3 | O=C(NCc1cc[nH]n1)N1CCN(c2ccccc2Cl)CC1 | -5% | 23.7% | -1.65% | 3.62% | 1.96% | -0.719% | 14.1% | 15.6% | 7.39% | 18.5% | -10.1%
4 | N#Cc1ccccc1C(=O)N1CCC2(CC(=O)NC2=O)C1 (stereo not drawn) | 0.342% | 10.8% | 0.526% | 4.48% | -5.21% | -2.38% | 14% | 14.1% | 4.76% | 4.88% | -3.81%
5 | COCCCNC(=O)NCc1ccc(C)cc1 | -4.5% | 6.33% | -3.62% | -1.57% | -0.308% | -4.52% | 13.2% | 1.42% | 5.21% | 17.7% | -28.6%
6 | Cc1ccc2c(c1)C1(CC2)CCN(c2nncs2)CC1 | -0.497% | 0% | 5.45% | 1.98% | 1.59% | 3.59% | 7.28% | 20.4% | 6.25% | 11.1% | 5.12%
7 | COC(C(=O)N1CCN(c2cccc(Cl)c2)C(=O)C1)c1ccccc1 (stereo not drawn) | -1.02% | 0% | 0.72% | 1% | -2.7% | 3.33% | 14.7% | 0.627% | 3.7% | 9.76% | -4.32%
8 | CC(C)(C)SCCCC(=O)N1CCC(Nc2cccnn2)CC1 | -1.17% | -2.7% | -6.83% | 13.1% | 0.283% | -1.6% | -1.98% | 8.77% | 4.43% | 6.17% | 0.803%
